Source: PubChem BioAssay (Tox21)
Results filed as inconclusive are left out. The source made the active and inactive calls. Calls follow the shape of the dose curve; as a rule, active = well fitted curve in the direction sought with a large enough effect in the repeat runs; inconclusive = weak or mixed curves; inactive = no such curve, though single readings can be large; an effect the other way counts as inactive or inconclusive.

Key:
[1] = qHTS RealTime-Glo MT Cell Viability Assay in HepG2 cells - 40 hour (AID 1224870); also: nearly all actives have a fitted effect of over 50% in size
In short: (§1)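 HepG2 cells mixed with RealTime-Glo MT reagents (NanoLuc plus cell-permeant prosubstrate) were seeded at 600 cells/well, incubated 5 h at 37 C/5% CO2, then pinned with compounds in DMSO; nonlytic luminescence tracked viability during 40 h treatment.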

[2] = A CellTox Green Cytotoxicity Assay to monitor cytotoxicity in HEK293 cells - 40 hour (AID 1224871); also: nearly all actives have a fitted effect of over 45% in size
In short: (§2)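 Real-time, in one plate: 600 HEK293 cells/well with dead-cell DNA dye, pinned compound after 5 h, 37 C incubation over 40 h; viable cells give no appreciable fluorescence.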

[3] = qHTS RealTime-Glo MT Cell Viability Assay in HEK293 cells - 16 hour (AID 1224872); also: top concentration of the series differs between compounds; nearly all actives have a fitted effect of over 50% in size
In short: (§3)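 Cells + reagent dispensed (600 cells/well, HEK293) → 5 h at 37 C/5% CO2 → 23 nL compound in DMSO pinned → 40 h at 37 C → luminescence read at 0, 8, 16, 24, 32, 40 h.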

[4] = qHTS RealTime-Glo MT Cell Viability Assay in HepG2 cells - 8 hour (AID 1224873); also: nearly all actives have a fitted effect of over 55% in size
In short: as §1

[5] = A CellTox Green Cytotoxicity Assay to monitor cytotoxicity in HEK293 cells - 24 hour (AID 1224875); also: series mostly up to about 77 µM; nearly all actives have a fitted effect of over 45% in size
In short: as §2

[6] = A CellTox Green Cytotoxicity Assay to monitor cytotoxicity in HepG2 cells - 16 hour (AID 1224876); also: nearly all actives have a fitted effect of over 45% in size
In short: (§4)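 Cytotoxicity was tracked as dead-cell DNA fluorescence in HepG2 cells treated with test compounds at 37 C; each time-point value comes from one kinetic series spanning 0, 8, 16, 24, 32 and 40 h.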

[7] = qHTS RealTime-Glo MT Cell Viability Assay in HepG2 cells - 32 hour (AID 1224877); also: nearly all actives have a fitted effect of over 55% in size
In short: (§5)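 Real-time, nonlytic viability: 600 HepG2 cells/well mixed with NanoLuc enzyme plus prosubstrate; 5 h settle, compound (DMSO) added by pintool; luminescence monitored over 40 h at 37 C.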

[8] = A CellTox Green Cytotoxicity Assay to monitor cytotoxicity in HepG2 cells - 24 hour (AID 1224878); also: nearly all actives have a fitted effect of over 45% in size
In short: as §4

[9] = A CellTox Green Cytotoxicity Assay to monitor cytotoxicity in HepG2 cells - 40 hour (AID 1224879); also: nearly all actives have a fitted effect of over 40% in size
In short: as §4

[10] = qHTS RealTime-Glo MT Cell Viability Assay in HEK293 cells - 0 hour (AID 1224880)
In short: (§6)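 Kinetic, non-lysing viability readout. Seed HEK293 (600/well) with reagent, incubate 5 h at 37 C/5% CO2, pin 23 nL compound in DMSO, incubate at 37 C, read luminescence at 0, 8, 16, 24, 32, 40 h.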

[11] = A CellTox Green Cytotoxicity Assay to monitor cytotoxicity in HepG2 cells - 0 hour (AID 1224882); also: nearly all actives have a fitted effect of over 35% in size
In short: as §4

[12] = A CellTox Green Cytotoxicity Assay to monitor cytotoxicity in HepG2 cells - 32 hour (AID 1224883); also: nearly all actives have a fitted effect of over 50% in size
In short: as §4

[13] = A CellTox Green Cytotoxicity Assay to monitor cytotoxicity in HEK293 cells - 8 hour (AID 1224884); also: nearly all actives have a fitted effect of over 35% in size
In short: as §2

[14] = qHTS RealTime-Glo MT Cell Viability Assay in HepG2 cells - 16 hour (AID 1224885); also: nearly all actives have a fitted effect of over 50% in size
In short: as §5

[15] = qHTS RealTime-Glo MT Cell Viability Assay in HEK293 cells - 24 hour (AID 1224886)
In short: as §3

[16] = qHTS RealTime-Glo MT Cell Viability Assay in HEK293 cells - 8 hour (AID 1224887)
In short: as §6

[17] = A CellTox Green Cytotoxicity Assay to monitor cytotoxicity in HEK293 cells - 16 hour (AID 1224888); also: nearly all actives have a fitted effect of over 35% in size
In short: as §2

[18] = qHTS RealTime-Glo MT Cell Viability Assay in HepG2 cells - 0 hour (AID 1224889); also: nearly all actives have a fitted effect of over 50% in size
In short: as §5

[19] = A CellTox Green Cytotoxicity Assay to monitor cytotoxicity in HEK293 cells - 32 hour (AID 1224881); also: nearly all actives have a fitted effect of over 40% in size
In short: as §2

[20] = qHTS RealTime-Glo MT Cell Viability Assay in HEK293 cells - 40 hour (AID 1224874); settings: RealTime-Glo luminescence; max response: hits give low values; also: nearly all actives have a fitted effect of over 50% in size
In short: as §6
% is scaled to controls: 0 for no effect and ±100 for the full control effect.

CC1(C)CC(=O)CC(C)(C)N1
inactive: Potency [1] | Potency [2] | Potency [3] | outcome [4] | Potency [5] | Potency [6] | Potency [7] | Potency [8] | Potency [9] | Potency [10] | Potency [11] | Potency [12] | Potency [13] | outcome [14] | Potency [15] | Potency [16] | Potency [17] | Potency [18]

Cc1c(Cl)cccc1[N+](=O)[O-]
inactive: Potency [1] | Potency [2] | Potency [3] | outcome [4] | Potency [5] | Potency [6] | Potency [7] | Potency [8] | Potency [9] | Potency [10] | Potency [19] | Potency [11] | Potency [12] | Potency [13] | Potency [15] | Potency [16] | Potency [17] | Potency [18]

CC(=O)S[C@H](C(=O)N[C@H]1Cc2ccccc2[C@H]2CCC[C@@H](C(=O)O)N2C1=O)C(C)C
inactive: Potency [1] | Potency [2] | outcome [4] | max response [20] 16.8% | Potency [5] | Potency [6] | Potency [7] | Potency [8] | Potency [9] | Potency [10] | Potency [19] | Potency [11] | Potency [12] | Potency [13] | outcome [14] | Potency [15] | Potency [16] | Potency [17] | Potency [18]

C=CC(=O)NC(C)(C)C
inactive: Potency [1] | Potency [2] | outcome [4] | max response [20] 1.33% | Potency [5] | Potency [6] | Potency [7] | Potency [8] | Potency [9] | Potency [10] | Potency [19] | Potency [11] | Potency [12] | Potency [13] | outcome [14] | Potency [15] | Potency [16] | Potency [17] | Potency [18]

CCCC1CCCC(=O)O1 (centres undefined)
inactive: Potency [1] | Potency [2] | Potency [3] | outcome [4] | Potency [5] | Potency [6] | Potency [7] | Potency [8] | Potency [9] | Potency [11] | Potency [12] | Potency [13] | outcome [14] | Potency [15] | Potency [16] | Potency [17] | Potency [18]

C=CC(=O)OCCCCCCCCCC
inactive: Potency [1] | Potency [2] | Potency [3] | outcome [4] | Potency [5] | Potency [6] | Potency [7] | Potency [8] | Potency [9] | Potency [10] | Potency [11] | Potency [12] | outcome [14] | Potency [15] | Potency [16] | Potency [17] | Potency [18]

O=P(c1ccccc1)(c1ccccc1)c1ccccc1
inactive: Potency [1] | Potency [2] | Potency [3] | outcome [4] | Potency [5] | Potency [6] | Potency [7] | Potency [8] | Potency [9] | Potency [10] | Potency [19] | Potency [11] | Potency [12] | outcome [14] | Potency [15] | Potency [16] | Potency [17] | Potency [18]

N#CCCCC(C#N)CCC#N (centres undefined)
inactive: Potency [1] | Potency [2] | outcome [4] | max response [20] 17.1% | Potency [5] | Potency [6] | Potency [7] | Potency [8] | Potency [9] | Potency [10] | Potency [19] | Potency [11] | Potency [12] | Potency [13] | Potency [15] | Potency [16] | Potency [17] | Potency [18]

Nc1ccc(-c2ccc(F)cc2)cc1
inactive: Potency [1] | Potency [2] | outcome [4] | max response [20] -22.4% | Potency [5] | Potency [6] | Potency [7] | Potency [8] | Potency [9] | Potency [10] | Potency [19] | Potency [11] | Potency [12] | Potency [13] | outcome [14] | Potency [15] | Potency [17] | Potency [18]

[O-][n+]1ccc(Cl)cc1
inactive: Potency [1] | Potency [2] | outcome [4] | max response [20] 17.4% | Potency [5] | Potency [6] | Potency [7] | Potency [8] | Potency [9] | Potency [10] | Potency [19] | Potency [11] | Potency [12] | Potency [13] | outcome [14] | Potency [15] | Potency [16] | Potency [17] | Potency [18]

O=C(O)c1cccc(C(=O)O)c1C(=O)O
inactive: Potency [1] | Potency [2] | outcome [4] | max response [20] -17% | Potency [5] | Potency [6] | Potency [7] | Potency [8] | Potency [9] | Potency [10] | Potency [19] | Potency [11] | Potency [12] | outcome [14] | Potency [15] | Potency [16] | Potency [17] | Potency [18]

CCCc1nc(C)c2c(=O)[nH]c(-c3cc(S(=O)(=O)N4CCN(CC)CC4)ccc3OCC)nn12
inactive: Potency [1] | Potency [2] | Potency [3] | outcome [4] | Potency [5] | Potency [6] | Potency [7] | Potency [8] | Potency [9] | Potency [10] | Potency [19] | Potency [11] | Potency [12] | outcome [14] | Potency [16] | Potency [17] | Potency [18]

N#C[C@@H]1CC(F)(F)CN1C(=O)CNC1CC2CCC(C1)N2c1ncccn1 (some centres undefined)
inactive: Potency [1] | Potency [2] | Potency [3] | outcome [4] | Potency [5] | Potency [6] | Potency [7] | Potency [8] | Potency [10] | Potency [19] | Potency [11] | Potency [12] | Potency [13] | outcome [14] | Potency [15] | Potency [16] | Potency [17] | Potency [18]
